Reference: PubChem BioAssay (NCI)
About 79,000 compounds went through this panel and 15% of them were active in at least one assay; those are over-represented in the sample as a whole. The source made the active and inactive calls. Cut-off read from the data, not from the text of the source: active = growth inhibition above about 70%; inactive = the rest.

Legend:
[1] = NCI Yeast Anticancer Drug Screen. Data for the rad50 strain (AID 155);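 note: 0% = growth of vehicle-only cultures of the same strain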; settings: S. cerevisiae rad50 strain growth inhibition; at 50.0 µM; active compounds read high
Summary of the method: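 Readout: growth inhibition relative to vehicle-treated cultures. Compound exposure was carried out in a genetically defined yeast strain deficient in DNA damage repair.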

[2] = NCI Yeast Anticancer Drug Screen. Data for the mec2-1 strain (AID 157); settings: S. cerevisiae mec2-1 strain, at 50.0 µM, active compounds read high
Summary of the method: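 Using mec2-1 yeast: add compound, measure growth, express inhibition versus vehicle-treated cultures.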

[3] = NCI Yeast Anticancer Drug Screen. Data for the sgs1 mgt1 strain (AID 161);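 note: 0% = growth of cultures given vehicle only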; settings: S. cerevisiae sgs1 mgt1 strain, at 50.0 µM, active compounds read high
Summary of the method: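 Percent growth inhibition was derived by comparing compound-exposed mutant yeast with vehicle-exposed cultures. The strain carries alterations in DNA damage repair.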

[4] = NCI Yeast Anticancer Drug Screen. Data for the cln2 rad14 strain (AID 165);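 note: 0% = growth equal to vehicle treated cultures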; settings: S. cerevisiae cln2 rad14 strain, at 50.0 µM, active compounds read high
Summary of the method: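 Yeast strain cln2 rad14, bearing defects in cell cycle control and DNA repair, serves as the test system; values reflect growth inhibition compared with vehicle.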

[5] = NCI Yeast Anticancer Drug Screen. Data for the bub3 strain (AID 167); settings: S. cerevisiae bub3 mutant strain, at 50.0 µM, active compounds read high
Summary of the method: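 Readout: yeast growth inhibition, expressed relative to vehicle-only wells. The test organism is a mutant strain from a panel with lesions in DNA repair or checkpoint genes.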

[6] = NCI Yeast Anticancer Drug Screen. Data for the mlh1 rad18 strain (AID 175); settings: S. cerevisiae mlh1 rad18 strain growth inhibition; at 50.0 µM; active compounds read high
Summary of the method: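 Steps: expose repair-defective yeast to compound; measure growth; express inhibition against vehicle-treated controls.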

Measured: growth inhibition

O=C1CCC(N2C(=O)C3C4CCC(O4)C3C2=O)C(=O)O1 (stereo not drawn)
inactive: [1] 12.9% | [2] 3% | [3] 13.9% | [4] 13.8% | [5] 13.8% | [6] 7.85%

COc1ccc(CC(=O)O)cc1OC
inactive: [1] 23.9% | [2] 0.55% | [3] 17.6% | [4] -24.4% | [5] -5.95% | [6] 23.9%

CC1(C(=O)O)CCCC2(C)c3ccc(O)cc3CCC12 (stereo not drawn)
inactive: [1] 37% | [2] 29.9% | [3] 61.2% | [4] -3% | [5] 61.1% | [6] 45%

COc1ccc2c(c1)C(=O)[C@]1(C)C3(C)OC(=O)C(c4ccccc43)[C@]21C (stereo partly drawn)
inactive: [1] 2.6% | [2] -8.6% | [3] -13.8% | [4] 9.3% | [5] -17.6% | [6] 12.6%

O=c1cc(O)cc2n1CCC2
inactive: [1] 5.15% | [2] 4.6% | [3] -11.4% | [4] 16.4% | [5] -14.8% | [6] 0.35%

CC1=CC(O)C(C(O)(C(F)(F)F)C(F)(F)F)C(C)(C)C1 (stereo not drawn)
inactive: [1] -26.8% | [2] -41.2% | [3] -9.95% | [4] -4.6% | [5] 0.15% | [6] -1.25%

O=S(=O)(O)c1ccc2c(N=Nc3cccc4ccccc34)c(O)c(S(=O)(=O)O)cc2c1
inactive: [1] -2.35% | [2] 4.9% | [3] -21.3% | [4] 41.2% | [5] -17.8% | [6] 23.1%

COCCO[Si](OCCOC)(OCCOC)OCCOC
inactive: [1] 4.3% | [2] -10.2% | [3] -1.25% | [4] 11.9% | [5] 7.4% | [6] 10.2%

O=C(O)COc1c(Cl)cc(Cl)cc1Cl
inactive: [1] -34.7% | [2] -37% | [3] -29.6% | [4] -15.4% | [5] -39.9% | [6] -31.6%

Cc1ccc(N=C2OC(=O)c3ccccc32)cc1
inactive: [1] -3.8% | [2] -4% | [3] 0.1% | [4] -39.5% | [5] 9.9% | [6] 32.7%

CNc1c(C)cc(C#N)cc1C
inactive: [1] 7.45% | [2] 1.25% | [3] -10.6% | [4] 0.2% | [5] -4.7% | [6] -5.4%

CN=C1CC2CCCC1C2 (stereo not drawn)
inactive: [1] -15.7% | [2] 0.85% | [3] -5.8% | [4] -6.1% | [5] -7.95% | [6] -15.4%

Cc1ccc(F)cc1S(N)(=O)=O
inactive: [1] -19.4% | [2] -9.65% | [3] -16.6% | [4] -14.4% | [5] 12.3% | [6] -7.8%

C1CCc2[nH]nc(-c3n[nH]c4c3CCCCC4)c2CC1
inactive: [1] 9.25% | [2] 3.35% | [3] 19.9% | [4] 9.95% | [5] 12.3% | [6] 18.5%

O=C(Nc1cccc2ccccc12)Oc1ccc(Br)cc1Br
active: [1] 84.1% | [2] 71.2% | [3] 93.3% | [6] 92.7%
inactive: [4] 30.2% | [5] 54.1%

CC1(C)CC(O)=CC(=O)N1
inactive: [1] 15.9% | [2] -5.75% | [3] -3.85% | [4] 11.7% | [5] 10.3% | [6] 4.45%

O=S(=O)(SC1=NCCN1)c1cccc2ccccc12
inactive: [1] 3% | [2] 3.5% | [3] 20.1% | [4] 30% | [5] -3% | [6] 8.45%

O=S(=O)(O)SCC1=NCCN1
inactive: [1] 17.9% | [2] -5.1% | [3] -3.55% | [4] -34.9% | [5] 11.2% | [6] 9.85%

COC1CCC(/C(C#N)=C/C2CCC(OC)C(OC)C2)CC1 (stereo not drawn)
active: [1] 77.1% | [3] 77.7%
inactive: [2] 66.8% | [4] -8.7% | [5] 68.8% | [6] 63%

C[n+]1cccc(C(=O)O)c1
inactive: [1] 5.25% | [2] 2.75% | [3] 8.65% | [4] -9.05% | [5] 17.8% | [6] 10.1%

N#Cc1ccc(/C=C\c2ccc(C#N)cc2)cc1
inactive: [1] -8.2% | [2] 5.05% | [3] 4.45% | [4] 6.05% | [5] 1.2% | [6] -11.1%

O=C1c2ccccc2C(=O)N1CC(O)CCl (stereo not drawn)
inactive: [1] -21.3% | [2] -30.4% | [3] -0.45% | [4] 12% | [5] -14.5% | [6] -26.5%

Cc1cc(OC(=O)c2c(C)cc(OC(=O)c3c(C)cc(O)cc3O)cc2O)cc(O)c1C(=O)O
inactive: [1] -7.15% | [2] -44.7% | [3] -19.4% | [4] -3.55% | [5] -27.4% | [6] -2.15%

COc1ccc2c(c1)CCC1=C2CCC2=CC(=O)CC[C@@]21C
inactive: [1] 5.4% | [2] 16.6% | [3] 4.4% | [4] 2.5% | [5] 38% | [6] -12.1%

Cc1cc(Cl)ccc1N=C1NC(=O)C(CC(=O)Nc2cccc(Cl)c2)S1 (stereo not drawn)
inactive: [1] 28.6% | [2] 15% | [3] -8.85% | [4] 27.6% | [5] 1.8% | [6] 10.2%

N/N=C1\CC(=O)NC(=O)N1
inactive: [1] -2.15% | [2] -11.1% | [3] 1.9% | [4] 1.8% | [5] 3.05% | [6] 0.05%

O=COCCOC=O
inactive: [1] 19.9% | [2] 5.55% | [3] -23.6% | [4] 20.6% | [5] 10.2% | [6] 14.2%

Cc1ccc(N=Cc2cccs2)c(Br)c1
inactive: [1] -5.7% | [2] -20.1% | [3] -0.2% | [4] 6.4% | [5] -0.95% | [6] 5.95%

O=C(CCn1ccnc1[N+](=O)[O-])NCCCn1ccnc1[N+](=O)[O-]
inactive: [1] -24.1% | [2] -2.15% | [3] -42.4% | [4] -1% | [5] -34.4% | [6] -52.2%

CCN(CC)[Si](C)(C)N(CC)CC
inactive: [1] -20.2% | [2] -24.4% | [3] -1.2% | [4] -41% | [5] -4.5% | [6] 8.1%

O=C(CCBr)OCCC1CCCCC1
inactive: [1] -1.95% | [2] -2.45% | [3] -0.8% | [4] -16.1% | [5] -7.05% | [6] 5.6%

CC(C)(C#N)CCCCC(N)=O
inactive: [1] -1.4% | [2] -13.4% | [3] -12.2% | [4] -6.1% | [5] -19.1% | [6] -10.7%

C=CCOC(=O)c1cccc(C(=O)OCC=C)c1
inactive: [1] 12.6% | [2] 23.4% | [3] 40.2% | [4] 19.1% | [5] 34.5% | [6] 33.8%

CC(=O)OCC1COC(C)(c2ccccc2)O1 (stereo not drawn)
inactive: [1] 4.65% | [2] 0.3% | [3] -6.65% | [4] 3.7% | [5] 4.15% | [6] -9.55%

CCN(CC)C(=O)CC(C)(C)O
inactive: [1] 4.95% | [2] 9.15% | [3] -5.75% | [4] -0.9% | [5] 6.15% | [6] -1.6%

CCc1c(CBr)c(=O)[nH]c2ccccc12
inactive: [1] 8.7% | [2] -8.1% | [3] -10.8% | [4] 0.9% | [5] 1.3% | [6] 2.55%

CCSC1=C(C)N(C=NC(C)(C)C)CC1
inactive: [1] -3.7% | [2] -23.5% | [3] -38% | [4] 7.4% | [5] -28.8% | [6] -14%

C=C1SC(=Nc2c(C)cccc2Cl)N(C(=O)c2sc3ccccc3c2Cl)C12CCCCC2
inactive: [1] 8.05% | [2] -16% | [3] 2.3% | [4] 5.6% | [5] 8.85% | [6] 8.75%
